The campaign covered roughly 360,000 compounds. About 6,200 (1.7%) were called active.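 Rule for the calls: active = inhibition of at least 50% at 20 µM; inactive = the rest.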 The entries come from a sample that favours actives as a whole.
test: inhibition of PEG-3 promoter activity – cell-based, HeLa, luciferase luminescence, primary screen (AID 588405); details: HeLa PEG-Prom luciferase reporter, overnight, at 20 µM, stronger effect = higher value

inhibition, inactive:
O=C(NCC(O)c1nc2ccccc2[nH]1)c1ccc(Br)cc1 (centres undefined) -5.63%
CN(C)c1cccc(NC(=O)c2ccc(-c3ccc(F)c(F)c3)c3ccoc23)c1 -43.1%
Cc1ccc(-c2ccc(=O)n(Cc3ccc(F)cc3Cl)n2)cc1 2.87%
O=C(O)C1=CCCN(CCON=C(c2ccccc2)c2ccccc2)C1 -3.93%
Cc1ccc(NS(=O)(=O)c2cc3c(cc2Br)NC(=O)CO3)cc1C 24.2%
Nc1ncnc2c1ncn2[C@@H]1O[C@H](C(=O)N2CCCN(Cc3ccccc3F)CC2)[C@@H](O)[C@H]1O 3.41%
Cc1ccc(N(Cc2cc3ccccc3[nH]c2=O)C(=O)c2cccs2)cc1 11.2%
CN(C)CCN(C(=O)C1=COCCO1)c1nc2ccc(Cl)cc2s1 -91.5%
CC(C)Cn1c(N)c(C(=O)COC(=O)CN2C(=O)C3CC=CCC3C2=O)c(=O)n(C)c1=O (centres undefined) 21.8%
CCN(CC)c1ncnc2c1ncn2[C@H]1CN(Cc2cccs2)C[C@@H](CO)O1 5.39%
Cc1c(C)n(Cc2ccc(Cl)cc2)c2ccc(C(=O)NCCCN3CCOCC3)cc12 47.1%
COc1cccc(-c2cnc(C(O)c3ccccc3OC)[nH]2)c1 (centres undefined) -9.16%
O=C1c2ccccc2-c2ccccc2NC1O (centres undefined) -8.48%
COc1cccc(NC(=O)Nc2ccc(F)cc2)c1 -212%
Cc1cccc(N2CC(C(=O)Nc3ccccc3N3CCCC3)CC2=O)c1C (centres undefined) 20.1%
COc1ccc(C(C)(O)c2nc(-c3cc(F)cc(F)c3)cs2)cc1 (centres undefined) 23.2%
CC1=C(C(=O)N2CCOCC2)CC(CC(=O)NCCCN(C)C)C(=O)N1Cc1ccc(C(C)(C)C)cc1 (centres undefined) -10.2%
COc1ccc(-c2n[nH]c3c2CN(C(=O)c2ccc(F)cc2)CC3)cc1 -4.89%
C/C(CC(=O)Nc1cccc(C(F)(F)F)c1)=N\NC(=O)C(=O)NCC(C)C -1.6%
COC(=O)C1=C(C)N(Cc2ccccc2)C(=NCCCOC(C)C)N[C@H]1c1ccccc1 -9.14%

inhibition, active:
O=C1Nc2cc(C(=O)N3CCC(N4CCCCC4)CC3)ccc2S/C1=C\c1ccccc1 90.7%
CC12CCC(C(=O)N(NC(=O)c3ccccc3O)C1=O)C2(C)C (centres undefined) 53.1%
OCCCNc1nccc(-c2cc(Nc3cccc(Cl)c3)ncn2)n1 97.8%
Cc1ccc(C(=O)N/C(=C/c2ccc(-c3cccc([N+](=O)[O-])c3)o2)C(=O)NCCCN(C)C)cc1 103%

— PubChem BioAssay AID588405 (Sanford-Burnham Center for Chemical Genomics, 2011)
